HT1080NT lethal: kills 2HG-producing HT-1080-NT fibrosarcoma cells | Potency, µM (titrated, usually from 46.1 µM), hits mostly cytotoxic | HT-1080-NT fibrosarcoma viability, CellTiter-Glo ATP luminescence, 48 h | 360,000 tested, 1.6% active | AID 686970;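 note: NT is the 2HG producing partner of a matched IDH1 knockdown line; nearly all actives have a fitted effect of over 55% in size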
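Viability of the 2HG-overproducing fibrosarcoma line after 48 hours of compound exposure at 37 degrees C was determined by luminescence with CellTiter-Glo, and concentration-effect curves were then fitted and categorized.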
ATXN viability: cell viability loss in ATXN counter-screen | S2 cells (HEK-293 line with an ATXN2-luciferase reporter) viability, CellTiter-Fluor protease fluorescence, 24 h | Potency, µM (highest dose often 56.7 µM), hits mostly cytotoxic | 400,000 tested, 0.49% active; note: nearly all actives have a fitted effect of over 40% in size
HepG2 viability: kills HepG2 cells in TGF-b inhibitor counter-screen; HepG2 CAGA-GFP viability, ATP luminescence, 18 h; Potency, µM (titrated, usually from 46.1 µM), usual class: cytotoxic; 410,000 tested, 0.76% active
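CellTiter-Glo luminescence gave cytotoxicity after 18 hours at 37 degrees C. The cells were HepG2 CAGA-GFP in 1% FBS DMEM, stimulated with 500 pg/mL TGF-beta after compound addition. %Activity was normalised to no-cell wells (complete cell-killing) and DMSO (no toxicity), and curves were fitted and classified.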
TGFb inhibitor: blocks TGF-b signaling. HepG2 CAGA-GFP TGF-b/SMAD3 reporter, GFP fluorescence, 18 h; TGF-beta stimulated, 500 pg/mL final. 410,000 tested, 1.2% active. Potency, µM (top dose mostly 46.1 µM), most hits filed as inhibitors; note: nearly all actives have a fitted effect of over 65% in size
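HEPG2 CAGA-GFP cells (1000/well, DMEM with 1% FBS) were pre-incubated 2 h at 37 degrees C, given compound by pin tool, then stimulated with TGF-beta at 500 pg/mL final for 18 h before per-cell GFP fluorescence imaging.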
HT1080 IDH1KD tx: kills HT-1080 cells with IDH1 knockdown; HT-1080 IDH1 knockdown viability, ATP luminescence, 48 h; Potency, µM (highest dose often 46.1 µM), most hits filed as cytotoxic; 360,000 tested, 2% active; AID 686971
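Viability of IDH1-knockdown HT-1080 fibrosarcoma cells was assessed by CellTiter-Glo after 48 h at 37 °C with titrated compound; concentration-effect curves were classified by fit quality and response size.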
ATXN2 expr inh: ATXN2 expression inhibition; HEK-293 ATXN2-luciferase reporter, luminescence, 24 h; Potency, µM (top dose mostly 57 µM), usual class: inhibitors; 360,000 tested, 0.72% active; note: nearly all actives have a fitted effect of over 55% in size
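qHTS (up to 57 uM final) was run with 24 h compound exposure of reporter cells at 37 °C. Each well was multiplexed: SteadyGlo luminescence measured ATXN2-luciferase expression after a fluorogenic Gly-Phe-AFC viability readout (25 uM final).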
Large screens that a line does not name were inactive. Rows were chosen to be rich in hits. Some 3.8% of all compounds tested hit in one or more screens of this group. Calls come from the whole dose curve; as a rule, active = well fitted curve in the direction sought with a large enough effect; inconclusive = small, poorly fitted or top-dose-only effect, or another doubt; inactive = no such curve, though single readings can be large; an effect the other way counts as inactive or inconclusive.

O=C(Nc1nc2ccccc2n1Cc1ccc(Cl)cc1)c1ccco1	TGFb inhibitor inconclusive
O=C(CCl)N1CCN(C(=O)C2COc3ccccc3O2)CC1 (stereo not drawn)	HT1080NT lethal inconclusive, ATXN viability inconclusive, HT1080 IDH1KD tx 23.1µM
CCOc1ccc(NS(=O)(=O)c2cc(NC(=O)c3ccc(C)cc3)ccc2Cl)cc1	HT1080NT lethal 2.31µM, ATXN viability inconclusive, TGFb inhibitor inconclusive, HT1080 IDH1KD tx 3.66µM
Cc1cc(C)cc(C(=O)OCC(=O)NCc2cccs2)c1	none
CCSC1=NC(C)(C)C=C(/C=C/c2ccc(Cl)cc2Cl)N1	HT1080NT lethal 16µM, TGFb inhibitor inconclusive, HT1080 IDH1KD tx inconclusive
CN(C)CCOc1ccc(-c2nc(-c3ccc4c(c3)CCC4=NO)c(-c3ccncc3)[nH]2)cc1	none (no result: HT1080NT lethal, ATXN viability, HepG2 viability, TGFb inhibitor, HT1080 IDH1KD tx)
CC(O)(c1cccnc1)c1nc(-c2cccc(C(F)(F)F)c2)cs1 (stereo not drawn)	HT1080NT lethal 23µM, HT1080 IDH1KD tx inconclusive
Cn1c(-c2ccccc2)c(CCO)c2ccccc21	none
O=C(Nc1nc(-c2ccccc2)cs1)c1ccccc1NS(=O)(=O)c1ccc(F)cc1	HT1080NT lethal 6.5µM, TGFb inhibitor inconclusive, HT1080 IDH1KD tx inconclusive, ATXN2 expr inh inconclusive
COCCNC(=O)Cc1c(C)c2c(cc(C)c3c(C(C)(C)C)coc32)oc1=O	HT1080NT lethal 6.51µM, HT1080 IDH1KD tx 8.2µM
Cc1cccc(C)c1N=Nc1c(C)cc(O)cc1C	HT1080NT lethal inconclusive, ATXN viability inconclusive, TGFb inhibitor inconclusive, HT1080 IDH1KD tx 21µM
CCOC(=O)C1CCN(C(=O)c2ccc3c(=O)n4nc(Nc5cc(C)ccc5C)sc4nc3c2)CC1	TGFb inhibitor 13µM
COc1ccc(F)c(CN2CCCC(CO)(Cc3cccc(Cl)c3)C2)c1 (stereo not drawn)	ATXN viability inconclusive, TGFb inhibitor inconclusive (no result: ATXN2 expr inh)
CCOc1ccc(NC(=O)c2cc(OC)nc3ccccc23)cc1	HT1080NT lethal 0.46µM, ATXN viability inconclusive, HT1080 IDH1KD tx 0.46µM
COc1cccc(Nc2nc(-c3ccccc3)c3cc(C)ccc3n2)c1	none (no result: HT1080NT lethal, ATXN viability, HT1080 IDH1KD tx, ATXN2 expr inh)
COc1ccc(NC(C)=O)cc1NC(=O)C1(c2cccs2)CCOCC1	none (no result: HT1080NT lethal, HT1080 IDH1KD tx)
CCn1c(SCc2nc3scc(-c4ccccc4)c3c(=O)[nH]2)nnc1-c1cccs1	HT1080NT lethal inconclusive, TGFb inhibitor inconclusive, HT1080 IDH1KD tx inconclusive
CCOc1cc(C2c3c(oc4ccccc4c3=O)C(=O)N2Cc2ccc3c(c2)OCO3)ccc1O (stereo not drawn)	none (no result: HT1080NT lethal, HT1080 IDH1KD tx)
CCc1ccc2oc(-c3cc(NC(=O)C(C)C)cc(C)c3O)nc2c1	none (no result: HT1080NT lethal, HT1080 IDH1KD tx)
Cc1ccc(N2NC3(CCN(C(N)=O)CC3)NC2=O)cc1	HT1080NT lethal 5.8µM, HT1080 IDH1KD tx 6.51µM
CN(Cc1ccc(Cl)cc1)C(=O)CCl	HT1080NT lethal inconclusive, TGFb inhibitor inconclusive, HT1080 IDH1KD tx 16µM, ATXN2 expr inh inconclusive (no result: ATXN viability)
Cn1cc(CNCc2ccc(OC(F)(F)F)cc2)c(-c2ccc3c(c2)OCCO3)n1	HT1080NT lethal 21µM, ATXN viability inconclusive, TGFb inhibitor inconclusive (no result: ATXN2 expr inh)
CCCC(O)(c1ccccc1)C(CN1CCOCC1)c1ccccc1 (stereo not drawn)	none
CCn1c(-c2ccccc2F)nc2cc(NC(C)=O)cc(C(=O)N(C)Cc3ccccn3)c21	none (no result: HT1080NT lethal, HepG2 viability, TGFb inhibitor, HT1080 IDH1KD tx, ATXN2 expr inh)
COc1ccc(Nc2oc(COc3ccccc3OC)nc2C#N)cc1	ATXN2 expr inh 10µM
CCN(CC)C(=O)[C@H]1CC(CC(=O)NCCN2CCOCC2)C(=O)N2CCc3c([nH]c4ccc(OC)cc34)[C@]12C (stereo partly drawn)	none

Screening results deposited in PubChem by National Center for Advancing Translational Sciences (NCATS).
